# Screens (PubChem BioAssay)
# Rows were chosen to be rich in hits. Some 8.7% of all compounds tested hit in one or more screens of this group.
# Pf growth 48h – inhibits P. falciparum growth in the first generation, 48 h | AID 504832 | hit rate 5.9% among 310,000 | Potency, µM (top dose mostly 28.7 µM), for the others: at the top dose activity change, negative = inhibition, actives largely listed as inhibitors | P. falciparum luciferase growth in erythrocytes, 48 h
#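 Erythrocytes infected with P. falciparum carrying an integrated firefly luciferase reporter (2% hematocrit, 0.1% parasitemia final) were exposed to compounds in RPMI 1640 with 0.5% Albumax at 37 C, 5% CO2. Growth inhibition was scored as reduced luminescence.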
# VACV Venus inh – inhibitors of vaccinia virus (Venus reporter) | Vaccinia virus Venus reporter expression, fluorescence | Potency, µM (top dose mostly 36.5 µM), for inactives: top-dose activity change, negative = inhibition, hits mostly inhibitors | AID 720580 | hit rate 0.46% among 330,000; calls by dose curve; tested in A549 cells; further: nearly all actives have a fitted effect of over 30% in size
# Vaccinia mCherry – vaccinia inhibition (mCherry reporter); Vaccinia virus mCherry reporter infection, fluorescence; Potency, µM (titrated, usually from 36.5 µM), inactives show at the highest dose activity change, negative = inhibition, most hits filed as inhibitors; hit rate 0.63% among 310,000; AID 720579; calls by dose curve; tested in A549 cells; further: nearly all actives have a fitted effect of over 35% in size
# AMA1-RON2 inh – disrupts binding of P. falciparum AMA1 to RON2; AlphaScreen AMA1-biotinylated RON2 peptide binding; Potency, µM (series often up to 58.2 µM), for the others: at the highest dose activity change, negative = inhibition, usual class: inhibitors; hit rate 0.2% among 360,000;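 further: 0% = vehicle wells and -100% = peptide control; nearly all actives have a fitted effect of over 45% in size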
#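 AMA1 (3D7) with his tag at 25 nM final met compounds first, then biotinylated RON2 peptide at 25 nM; detection used donor plus acceptor beads, 10 µg/mL apiece, read by AlphaScreen after 30 min at room temperature.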
# Pf growth 96h – inhibits malaria parasite growth, 96 h | P. falciparum luciferase reporter growth, 96 h | Potency, µM (titrated, usually from 28.7 µM), for the others: at the highest dose activity change, negative = inhibition, usual class: inhibitors | hit rate 6.9% among 320,000
#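 Delayed-death screen, second-generation endpoint: infected erythrocytes, 2% hematocrit, 0.05% parasitemia final; 96 hours at 37 C, 5% CO2; luciferase detection reagent; luminescence decrease equals reduced growth.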
# Starred values were filed as active, the others as inactive; i = inactive; ? = inconclusive; · = not tested or not shown; [ ] = another dose, or the depositor's remark. Unless noted, the call rests on the fitted dose curve; in most records, active means well fitted curve in the direction sought with a large enough effect; inconclusive means small, poorly fitted or top-dose-only effect, or another doubt; inactive means no such curve, though single readings can be large; an effect the other way counts as inactive or inconclusive. Unless noted, on the % scale 0 is the no-effect control and ±100 the full control effect; potency means the concentration at half of the fitted maximal effect.
SMILES,Pf growth 48h,VACV Venus inh,Vaccinia mCherry,AMA1-RON2 inh,Pf growth 96h
CC1Oc2ccccc2N(CC(=O)Nc2ccc3c(c2)OCO3)C1=O (configuration not stated),20.6%,·,·,3.0%,22.9%
CC1(C)C2CCC1(C)C(OCC[N+](C)(C)CC(=O)OC1CCCCC1)C2 (configuration not stated),1.47µM*,-21.6%,-5.9%,7.5%,0.522µM*
COc1ccccc1-c1ccc(C(=O)N(C)CC2COCCO2)c(N2CCN(c3ccccc3F)CC2)n1 (configuration not stated),·,-10.7%,-7.1%,·,·
CCc1ccc(-n2nc3cc(C)c(NC(=O)c4cccc5ccccc45)cc3n2)cc1,·,-14.0%,-10.7%,·,·
COc1ccc(CCNC(=O)c2cc3c(=O)[nH]c4ccc(C)cc4c3s2)cc1OC,·,-17.1%,-17.7%,·,·
Cc1nn2c(=O)cc(COC(=O)c3ccco3)nc2s1,·,-7.7%,1.3%,·,·
CCc1ccc2nc(/N=C(\N)NC(=O)c3ccccc3)nc(C)c2c1,9.28µM*,-10.3%,-11.0%,8.4%,10.4µM*
CCS(=O)(=O)c1nc(S(=O)(=O)c2ccc(C)cc2)c(NCC(C)C)s1,·,-6.0%[7.34 µM],-10.1%[7.34 µM],·,·
Cc1sc(NC(=O)c2ccco2)c(CN2CCC(C)CC2)c1C,·,-9.6%,i,-7.4%,?
CCOc1ccc(CN2CCN(Cc3cnc(-c4ccccc4)s3)CC2CCO)cc1 (configuration not stated),?,·,·,3.3%,?
COc1ccc(CC(NC(C)=O)C(=O)NC2CCN(c3c(Cc4ccccc4)c(C)nc4ncnn34)CC2)cc1OC (configuration not stated),11.7µM*,·,·,·,?
Cc1ccc2nc(N3CCN(CCO)CC3)nc(-c3ccccc3)c2c1,?,·,·,10.2%,?
COc1cc(-c2noc(CCC(N)=O)n2)cc(OC)c1OC,-5.0%,·,·,·,9.28µM*
Cc1cccc(NC2=NC(C)(C)N=C(N)N2)c1,0.0059µM*,1µM*,?,-0.2%,-22.8%
Cc1ccc(N(Cc2cccs2)C(=O)c2ccccc2)cc1,·,6.1%,0.5%,·,·
CC(C)(C)NC(=O)C(OC(=O)Cn1nnc(-c2ccc(F)cc2)n1)c1ccncc1 (configuration not stated),17.5%,-8.5%,-7.5%,8.4%,9.28µM*
CCCCCCCNC(=O)C1(CC2CC(c3ccc(Cl)cc3)=NO2)CCN(C(=O)CCCCCBr)CC1 (configuration not stated),32.0%,?,-3.2%,-0.5%,11.7µM*
CC(C)c1nc2sc3c(c2c(=O)o1)CCCC3,25.4%,4.7%,-18.8%[1.46 µM],-2.5%,4.8%
CCC(C)(C)n1nnnc1C(c1ccc(C)cc1)N1CCC(C)CC1 (configuration not stated),10.4µM*,·,·,-23.5%,144.5%
Cc1ccc2ccc(C(Nc3ccccn3)c3ccccc3)c(O)c2n1 (configuration not stated),·,-5.2%,?,74.9%,-21.3%
COc1cccc(Cn2c(=O)n(CCc3ccccc3)c(=O)c3c2c2cc(OC)ccc2n3C)c1,·,-1.0%,6.8%,·,·
CCC1=Nc2cc(C(=O)NCc3ccco3)ccc2Sc2ccccc21,7.38µM*,·,·,-16.7%,10.8%
CCN1CCN(c2cc(C)c3cc(NC(=S)NCCCN4CCc5ccccc5C4)ccc3n2)CC1,7.38µM*,-29.6%,?,-11.5%,?
Cc1cccc(N2CCN(S(=O)(=O)c3ccc(F)c(C(=O)Nc4ccc(C(C)C)cc4)c3)CC2)c1C,·,-11.9%,-7.1%,·,·
COc1ccc(/C=N\NC(=O)c2cc(O)c(O)c(O)c2)cc1COc1ccc(C(=O)OCC(C)C)cc1,2.94µM*,-21.5%,-18.4%,47.4%,?
SMILES,Pf growth 48h,VACV Venus inh,Vaccinia mCherry,AMA1-RON2 inh,Pf growth 96h
CCN(CC)S(=O)(=O)c1cccc(-c2nnc(SCC(=O)c3ccc(Cl)s3)n2C)c1,13.1µM*,-20.9%,-8.3%,1.3%,57.5%
Cn1c(=O)c2c(nc(NCCc3ccccc3)n2CC(=O)NCCc2ccccc2)n(C)c1=O,-10.2%,-21.4%,·,3.2%,13.1µM*
O=[N+]([O-])c1c2ccccc2cc2ccccc12,2.62µM*,-15.3%,-9.2%,-25.2%,?
O=C(c1cccn1-c1nnc(N2CCCCC2)s1)N1CCN(c2ccc(Cl)cc2)CC1,·,-18.2%,-16.8%,·,·
Cc1cc(C)nc(SCc2ccc(C(=O)NNC(=O)Nc3cccc(Cl)c3)cc2)n1,-4.4%,11.2µM*,14.1µM*,59.5%[11.6 µM],30.8%
CCS(=O)(=O)N1CCCC(C(=O)NCCOC)C1 (configuration not stated),·,-3.0%,-4.0%,·,·
Cc1ccccc1Cc1ccc(Cl)nn1,10.4µM*,-2.8%,-1.4%,9.4%,-10.0%
CCCS(=O)(=O)c1c(S(=O)(=O)CCC)c2c(N)cccn2c1C(=O)c1ccc(OC)cc1,?,-6.5%,1.4%,24.0%,-1.0%
Cc1cccc(C)c1OCC(=O)N1CCc2ccccc2C1,?,·,·,4.5%,7.38µM*
C[C@H](NC(=O)c1nc[nH]c1C(=O)N[C@@H](CCCCNC(=O)OC(C)(C)C)C(=O)OC(C)(C)C)C(=O)OCc1ccccc1,?,-5.1%,i,140.9%,17.4%
COc1ccc(Nc2cc(C(=O)N3CCc4ccccc4C3)c3ccccc3n2)c(OC)c1,13.1µM*,·,·,-16.6%,19.6%
CCOC(=O)CSc1nc(-c2ccccn2)ncc1OC,0.0%,-13.8%,?,34.8%,?
Cc1nn(Cc2ccccc2)c(C)c1NC(=O)c1cc2nc(-c3ccco3)cc(C(F)(F)F)n2n1,11.7µM*,-26.0%,·,7.8%,-10.4%[5.75 µM]
CC(C)(C)OC(=O)CNC(=O)c1[nH]cnc1C(=O)N[C@@H](CCCCNC(=O)OC(C)(C)C)C(=O)OC(C)(C)C,?,?,?,125.5%,?
CCOc1cc(CN2CCCC(CNC(=O)c3ccc(F)cc3)C2)ccc1OC (configuration not stated),?,·,·,-7.5%,?
O=C(Nc1ccc(Cl)cc1)C1CC2CCCC(C1)C2=O (configuration not stated),-10.2%,·,·,24.7%,-20.4%
CCN1C(=O)/C(=C2\C=Cc3ccccc3N2CC)SC1=S,-4.1%,-3.7%,-13.6%,1.19µM*,?
Cc1ccc(CNC(=O)CCCN2C(=O)CCn3nc(-c4cn(C)c5ccccc45)cc32)cc1,·,-2.2%,-7.6%,·,·
Clc1ccc(CSc2nc3ncccc3[nH]2)cc1,·,-6.2%,5.4%,·,·
COC(=O)c1cc2sccc2n1Cc1nc(-c2ccc(Cl)cc2)oc1C,12.2%,-14.5%,-16.5%,5.4%,10.4µM*
FC(F)Oc1ccc(-c2c[n+]3c(n2-c2ccccc2)CCCCC3)cc1,?,·,·,9.9%,?
